APOBEC3A inh = APOBEC3A ssDNA deaminase inhibitors, primary screen, selectivity assay for APOBEC3G inhibitor project, biochemical, FAM/TAMRA oligo cleavage fluorescence; DNA dC->dU-editing enzyme APOBEC-3A (Homo sapiens), P31941; recombinant A3A, FAM/TAMRA ssDNA deamination fluorescence; inhibition, % at 20 µM; actives 0.41% (n = 330,000);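 active = at least 40% inhibition at 20 µM here, with at most 30% in a related deaminase screen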
Target sequence (P31941 whole entry, looked up): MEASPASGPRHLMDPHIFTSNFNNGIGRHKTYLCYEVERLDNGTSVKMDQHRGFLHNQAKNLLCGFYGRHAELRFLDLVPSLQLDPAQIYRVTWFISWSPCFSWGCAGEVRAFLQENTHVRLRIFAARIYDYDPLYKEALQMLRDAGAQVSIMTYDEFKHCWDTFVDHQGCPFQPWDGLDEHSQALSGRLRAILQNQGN
ALR inh = inhibitors of human ALR sulfhydryl oxidase, primary screen, biochemical, H2O2 detection, HRP-luminol luminescence, single point. FAD-linked sulfhydryl oxidase ALR (Homo sapiens), P55789. purified ALR, DTT oxidation. inhibition, % (no concentration beside the values). actives 3.8% (n = 290,000);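 active = mean replicate inhibition above about 79%, with every replicate also reaching it, limit read from the data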
Target sequence (P55789 whole entry, looked up): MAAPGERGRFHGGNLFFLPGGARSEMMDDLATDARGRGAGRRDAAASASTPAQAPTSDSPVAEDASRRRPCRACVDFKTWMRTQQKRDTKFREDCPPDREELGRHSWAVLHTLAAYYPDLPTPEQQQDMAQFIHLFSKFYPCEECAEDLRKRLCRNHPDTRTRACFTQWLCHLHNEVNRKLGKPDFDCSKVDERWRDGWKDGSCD
CR mimetic SO = reduction of superoxide in aged yeast, primary screen, HTS; S. cerevisiae aged cells, superoxide DHE fluorescence; active compounds read low; AID 2690, 2010; superoxide response (% of plate mean), % at 10 µM; actives 0.18% (n = 330,000);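 active = superoxide response under a set limit, about three screen SD below normal, cut at about 65% in these data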;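 also: yeast aged for seven days with compound at 30 °C before DHE staining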
APOBEC3G inh = APOBEC3G DNA deaminase inhibitors, primary screen, biochemical, fluorescence, single-stranded DNA substrate, uHTS; DNA dC->dU-editing enzyme APOBEC-3G (Homo sapiens), Q9HC16; recombinant A3G, ssDNA deamination FAM/TAMRA fluorescence; inhibition, % at 20 µM; actives 0.28% (n = 330,000);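 active = inhibition of at least 40% at 20 µM, with no more than 30% in the related APOBEC3A deaminase screen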
PfM18AAP inh = PfM18AAP inhibitors, malaria aminopeptidase, primary screen, biochemical, QFRET, recombinant enzyme. M18 aspartyl aminopeptidase (Plasmodium falciparum 3D7). actives 1.2% (n = 290,000). inhibition, % at 7.35 µM. H-Glu-NHMec fluorogenic cleavage. AID 1822, 2009;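 active = inhibition above the campaign mean inhibition over all tested compounds plus 3 SD, cut at about 28% in these data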
CendR NRP1 mod = modulators of CendR peptide binding to NRP-1, primary screen, biochemical, fluorescence polarization, uHTS; Neuropilin-1 (Homo sapiens), O14786; FAM-RPARPAR peptide binding to NRP-1; inhibition, % at 25 µM; actives 0.85% (n = 360,000);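 active = inhibition or corrected inhibition above about 18%, plus a signal ratio from 0.5 to 1.5, limit read from the data, passing the limit was not always enough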
A3A conf = APOBEC3A deaminase inhibitors, retest, confirmation, selectivity assay for APOBEC3G inhibitor project, biochemical, single concentration, fluorescence readout; inhibition, % at 20 µM; recombinant A3A, ssDNA deaminase UDG fluorescence assay; shares compounds with APOBEC3A inh; actives 63% (n = 1,400); AID 493151, 2011;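 active = inhibition reaching a set limit, 80% of the first screen's cutoff, at 20 µM in any replicate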
UDG A3A counter = E. coli UDG inhibitors, confirmation, counter-screen for APOBEC3A inhibitor project, biochemical, single concentration, fluorescence, FAM/TAMRA oligo; UDG counterscreen, FAM/TAMRA uracil oligo fluorescence; 1,000 tested, under 10 active; shares compounds with APOBEC3A inh; inhibition, % at 20 µM; call rule not given here
Large screens that a line does not name were inactive (follow-up assays come after a bar, where shown); ! = a repeat was not active. Shown are actives, neighbours in structure and some others; about 5.2% of the full set was active somewhere.

C[n+]1ccccc1/C=N/O	APOBEC3A inh 65! | A3A conf 80 | UDG A3A counter inactive
COC(=O)c1cn[nH]c1NC(=S)Nc1ccccc1C	none (no result: ALR inh)
COc1ccc(C(=O)N/N=C\c2coc3ccccc3c2=O)cc1	none (no result: ALR inh)
O=C(CSc1nnc(NC(=O)c2ccc3c(c2)OCO3)s1)NCc1ccco1	APOBEC3A inh 88 | A3A conf inactive | UDG A3A counter inactive
Nc1nnc(SCC(=O)N2CCN(Cc3ccccc3)CC2)s1	APOBEC3A inh 64 | A3A conf inactive
O=C1c2cccc3c([N+](=O)[O-])ccc(c23)C(=O)N1c1ccccn1	none
CCc1nc2ccc(C(=O)NCc3ccccc3)cc2nc1CC	none
COc1ccc(OC)c(NC(=O)CSc2sc3c(O)cc(=O)[nH]c3c2C#N)c1	none
CN(C)CCN(Cc1ccccc1)C(=O)[C@H](Cc1ccccc1)N1C(=O)c2ccccc2C1=O	APOBEC3A inh 42.4 (no result: ALR inh) | A3A conf inactive
CC1(C)CC(=O)C=C(NNC(=O)c2ccccc2O)C1	none
Cc1cccc(C)c1OCC(=O)NCc1nnc(SCC(=O)NC2CCCCC2C)n1C (stereo not given)	APOBEC3A inh 53 | A3A conf 60 | UDG A3A counter inactive
CC(=O)OC(C(=O)NC1CCCCC1)c1ccc(Cl)c(Cl)c1 (stereo not given)	none
Cc1ccc(Nc2nc3ccccc3n3nnnc23)cc1	APOBEC3A inh 46 | A3A conf inactive
O=c1[nH]c(=O)n(CCc2ccc(F)cc2)c(O)c1C=NCc1ccc2c(c1)OCO2	APOBEC3A inh 68 | A3A conf inactive
N#Cc1ccccc1CN1C(=O)S/C(=C/c2cccn2-c2ccc(C(=O)O)cc2)C1=O	APOBEC3A inh 43.9, ALR inh 98.1 | A3A conf 25.1 | UDG A3A counter inactive
CS(=O)(=O)c1ccc2nc(NC(=O)CN3CCN(Cc4ccccc4)CC3)sc2c1	none
CCOc1cccc(C(=O)N/N=C/c2coc3ccccc3c2=O)c1	none
CC(OC(=O)CC1CC2CCC1C2)C(=O)Nc1ccc(C(N)=O)cc1 (stereo not given)	none (no result: ALR inh, PfM18AAP inh)
O=C1CCCC(O)=C1Sc1ccccc1C(=O)O	APOBEC3A inh 55 | A3A conf 57 | UDG A3A counter inactive
COc1cc(C(=O)NCc2ccco2)c(Br)c(OC)c1OC	APOBEC3A inh 51 | A3A conf inactive | UDG A3A counter inactive
COc1ccc2nc(NC(=O)c3ccc(-c4cccc([N+](=O)[O-])c4)o3)sc2c1	APOBEC3A inh 52.5 (no result: CendR NRP1 mod) | A3A conf 32.1
CC1(C)Cc2ccccc2C(=O)N1	none
CCOC(=O)Cn1c2[n+](c3ccccc31)CC(O)CS2 (stereo not given)	APOBEC3A inh 69 | A3A conf 86 | UDG A3A counter inactive
CCc1ccc(C2CC(=O)Nc3c2c(=O)nc2c(C)cccn32)cc1 (stereo not given)	none
COc1cc(Cl)c(C)cc1NC(=O)CSc1sc2c(O)cc(=O)[nH]c2c1C#N	APOBEC3A inh 69, ALR inh inconclusive | A3A conf 18 | UDG A3A counter inactive
Oc1cccc(O)c1O	APOBEC3A inh 42, ALR inh 83 (no result: PfM18AAP inh, CendR NRP1 mod) | A3A conf 44
CC(=O)Nc1ccc2nc(SCC(=O)NCCOc3ccccc3)sc2c1	none
CCCCN(C(=O)c1cnccn1)c1c(N)n(CCC)c(=O)[nH]c1=O	APOBEC3A inh 45 (no result: PfM18AAP inh) | A3A conf 46 | UDG A3A counter inactive
NC(=O)C1CCN(CC(=O)NCc2ccccc2)CC1	none
COc1ccc2oc(C(=O)OCC(=O)Nc3cccc(S(=O)(=O)N4CCOCC4)c3)c(C)c2c1	APOBEC3A inh 43.5 (no result: PfM18AAP inh) | A3A conf inactive | UDG A3A counter inactive
CSc1ncc(Cl)c(C(=O)Nc2ccc(NC(C)=O)cc2)n1	none
Cc1cc(C(=O)COc2cc(F)ccc2[N+](=O)[O-])c(C)n1C1CC1	none
Cc1ccc(C2CC(c3ccco3)n3nc(N)nc3N2)cc1 (stereo not given)	none
COc1ccc(N2CCN(C(=O)CS(=O)Cc3nc(-c4ccc(OC)c(OC)c4)oc3C)CC2)cc1 (stereo not given)	none
O=C(N/N=C/c1cc(Br)c(Br)o1)c1ccc2c(c1)OCCO2	APOBEC3A inh 75.7 | A3A conf 49.9 | UDG A3A counter inactive
Cc1ccc(C(=O)O)cc1-c1ccc(C=C2C(=O)c3ccccc3C2=O)o1	APOBEC3A inh 44 | A3A conf 35 | UDG A3A counter inactive
CCn1ccc(=N)cc1	none
CCc1cc(=O)oc2cc(C)c(CN3CCCC3)c(O)c12	APOBEC3A inh 41.1 | A3A conf 54.3
C=CCc1cccc(C=Nc2cc(Br)ccc2O)c1O	none
COc1cc(OC)cc(-c2c(-c3cccs3)c3cc(-c4ccc(SC)cc4)ccc3n2C)c1	none (no result: PfM18AAP inh)
COc1ccccc1CNC(=O)c1ccccc1SCC(=O)NCc1ccco1	none (no result: ALR inh, CR mimetic SO, PfM18AAP inh)
O=C(O)c1ccccc1-c1nc2ccccc2c(=O)n1O	none
COc1ccc2oc(C(=O)OCC(=O)Nc3ccc(NC(C)=O)cc3)c(C)c2c1	APOBEC3A inh 46.6 (no result: PfM18AAP inh) | A3A conf inactive
CC(=O)Nc1nnc(SCC(=O)NCC2CCCO2)s1 (stereo not given)	APOBEC3A inh 40.8 (no result: PfM18AAP inh) | A3A conf 39.7 | UDG A3A counter inactive
C=CCNC(=O)Cn1nc(-c2ccccc2)ccc1=O	APOBEC3A inh 61.3 | A3A conf inactive
COc1ccc(N=C2NC(=O)/C(=C\c3ccco3)S2)cc1	APOBEC3A inh 64 | A3A conf 36 | UDG A3A counter inactive
CN1CCN(S(=O)(=O)c2cccc(C(=O)Nc3cc(Cl)ccc3N3CCOCC3)c2)CC1	APOBEC3A inh 51 (no result: ALR inh, PfM18AAP inh) | A3A conf 31 | UDG A3A counter inactive
CCN(CC)CCCn1c2c(c(SCC(=O)Nc3cc(OC)cc(OC)c3)nc1=O)CCC2	none (no result: PfM18AAP inh)
CCCn1c(-c2cccc(F)c2)nc2c1c(=O)[nH]c(=O)n2Cc1ccccc1	none
CC(C)COC(=O)N1CCCC1C(=O)Nc1nccs1 (stereo not given)	APOBEC3A inh 54 | A3A conf inactive

Screening results deposited in PubChem BioAssay by several laboratories.
